# Over roughly 16,000 sequences, “rpm ratio (pull-down/input)” has its median near 0.94; the highest 2% begin near 1.7. What follows is part of a selection rich in the highest values, with near analogues and random picks from the rest.
# Target: T1, MBP-FoxP1dN (Mus musculus, UniProt P58462 326-579)
# T1 sequence: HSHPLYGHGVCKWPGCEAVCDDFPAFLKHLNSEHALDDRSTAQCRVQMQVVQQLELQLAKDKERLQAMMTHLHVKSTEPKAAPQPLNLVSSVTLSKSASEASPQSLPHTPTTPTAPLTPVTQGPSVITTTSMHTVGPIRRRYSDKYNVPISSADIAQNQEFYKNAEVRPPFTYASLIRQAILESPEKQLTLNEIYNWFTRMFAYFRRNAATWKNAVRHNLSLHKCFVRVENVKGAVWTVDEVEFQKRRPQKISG
# Assay: PD-seq (MBP pull-down with sequencing); 20 mM Tris-HCl pH 7.5, 100 mM NaCl, 1.5 mM MgCl2, 0.4 uM protein, 0.1 uM dsDNA library, 30 min, room temperature, amylose pull-down; high values mean tight binding
# Settings: protein: recombinant; tags: His6-MBP; chain copies: 2; dsDNA, one strand shown
# Method in brief: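 A degenerate double-stranded DNA library, filled in with Klenow, was added at 0.1 µM to 0.4 µM His6-MBP-tagged mouse FoxP3 or FoxP1 fragment lacking the N-terminus, expressed in E. coli. Incubation lasted 30 min at room temperature in Tris pH 7.5 buffer with NaCl and MgCl2, after which complexes were collected on amylose resin, washed three times, digested with proteinase K to free the DNA, barcoded by PCR and sequenced by Illumina. Binding is the pooled-replicate reads-per-million enrichment of pull-down over input.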
row,Sequence,binding signal
1,GATGATTGTTCTCCCAGCTGATGAATTGTTAGTATCGAGTAAACAAATTTTCCTAATCTTTCTGTTCAAGCGCCATCTAC,1.76 RPM ratio (pull-down/input)
2,GATGATTGTTCTCCCAGCTGATGAATTGTTTCCCTCGAGTAAACAAATTTTCCTAATCTTTCTGTTCAAGCGCCATCTAC,1.41 RPM ratio (pull-down/input)
3,GATGATTGTTCTCCCAGCTGATGAATTGATGTGTTCGAGTAAACAAATTTTCCTAATCTTTCTGTTCAAGCGCCATCTAC,1.5 RPM ratio (pull-down/input)
4,GATGATTGTTCTCCCAGCTGATGAATTGCCGTCGTCGAGTAAACAAATTTTCCTAATCTTTCTGTTCAAGCGCCATCTAC,0.968 RPM ratio (pull-down/input)
5,GATGATTGTTCTCCCAGCTGATGAATTGCTTCCTTCGAGTAAACAAATTTTCCTAATCTTTCTGTTCAAGCGCCATCTAC,1.06 RPM ratio (pull-down/input)
6,GATGATTGTTCTCCCAGCTGATGAATTACAATAATCGAGTAAACAAATTTTCCTAATCTTTCTGTTCAAGCGCCATCTAC,1.83 RPM ratio (pull-down/input)
7,GATGATTGTTCTCCCAGCTGATGAATTTATTGTTTCGAGTAAACAAATTTTCCTAATCTTTCTGTTCAAGCGCCATCTAC,2.09 RPM ratio (pull-down/input)
8,GATGATTGTTCTCCCAGCTGATGAATTGCTCTTCTCGAGTAAACAAATTTTCCTAATCTTTCTGTTCAAGCGCCATCTAC,0.889 RPM ratio (pull-down/input)
9,GATGATTGTTCTCCCAGCTGATGAATTCTGTTTATCGAGTAAACAAATTTTCCTAATCTTTCTGTTCAAGCGCCATCTAC,2.76 RPM ratio (pull-down/input)
10,GATGATTGTTCTCCCAGCTGATGAATTCGCTTGCTCGAGTAAACAAATTTTCCTAATCTTTCTGTTCAAGCGCCATCTAC,0.817 RPM ratio (pull-down/input)
11,GATGATTGTTCTCCCAGCTGATGAATTATATTGATCGAGTAAACAAATTTTCCTAATCTTTCTGTTCAAGCGCCATCTAC,2.09 RPM ratio (pull-down/input)
12,GATGATTGTTCTCCCAGCTGATGAATTAACATAATCGAGTAAACAAATTTTCCTAATCTTTCTGTTCAAGCGCCATCTAC,1.45 RPM ratio (pull-down/input)
13,GATGATTGTTCTCCCAGCTGATGAATTATGTTCATCGAGTAAACAAATTTTCCTAATCTTTCTGTTCAAGCGCCATCTAC,1.04 RPM ratio (pull-down/input)
14,GATGATTGTTCTCCCAGCTGATGAATTTACACAATCGAGTAAACAAATTTTCCTAATCTTTCTGTTCAAGCGCCATCTAC,1.87 RPM ratio (pull-down/input)
15,GATGATTGTTCTCCCAGCTGATGAATTGGTGGTGTCGAGTAAACAAATTTTCCTAATCTTTCTGTTCAAGCGCCATCTAC,0.948 RPM ratio (pull-down/input)
16,GATGATTGTTCTCCCAGCTGATGAATTGTCAACATCGAGTAAACAAATTTTCCTAATCTTTCTGTTCAAGCGCCATCTAC,2.76 RPM ratio (pull-down/input)

row,Sequence,binding signal
1,GATGATTGTTCTCCCAGCTGATGAATTTGTATTGTCGAGTAAACAAATTTTCCTAATCTTTCTGTTCAAGCGCCATCTAC,2.88 RPM ratio (pull-down/input)
2,GATGATTGTTCTCCCAGCTGATGAATTGTGGGAATCGAGTAAACAAATTTTCCTAATCTTTCTGTTCAAGCGCCATCTAC,1.08 RPM ratio (pull-down/input)
3,GATGATTGTTCTCCCAGCTGATGAATTCTATACGTCGAGTAAACAAATTTTCCTAATCTTTCTGTTCAAGCGCCATCTAC,0.962 RPM ratio (pull-down/input)
4,GATGATTGTTCTCCCAGCTGATGAATTATATGAGTCGAGTAAACAAATTTTCCTAATCTTTCTGTTCAAGCGCCATCTAC,0.962 RPM ratio (pull-down/input)
5,GATGATTGTTCTCCCAGCTGATGAATTAATCAACTCGAGTAAACAAATTTTCCTAATCTTTCTGTTCAAGCGCCATCTAC,1.1 RPM ratio (pull-down/input)
6,GATGATTGTTCTCCCAGCTGATGAATTCGTCAGTTCGAGTAAACAAATTTTCCTAATCTTTCTGTTCAAGCGCCATCTAC,0.905 RPM ratio (pull-down/input)
7,GATGATTGTTCTCCCAGCTGATGAATTAGCTTACTCGAGTAAACAAATTTTCCTAATCTTTCTGTTCAAGCGCCATCTAC,0.938 RPM ratio (pull-down/input)
8,GATGATTGTTCTCCCAGCTGATGAATTGACGTAATCGAGTAAACAAATTTTCCTAATCTTTCTGTTCAAGCGCCATCTAC,1.75 RPM ratio (pull-down/input)
9,GATGATTGTTCTCCCAGCTGATGAATTTTGAACTTCGAGTAAACAAATTTTCCTAATCTTTCTGTTCAAGCGCCATCTAC,0.94 RPM ratio (pull-down/input)
10,GATGATTGTTCTCCCAGCTGATGAATTGCTGCTGTCGAGTAAACAAATTTTCCTAATCTTTCTGTTCAAGCGCCATCTAC,1.29 RPM ratio (pull-down/input)
11,GATGATTGTTCTCCCAGCTGATGAATTATATATATCGAGTAAACAAATTTTCCTAATCTTTCTGTTCAAGCGCCATCTAC,1.16 RPM ratio (pull-down/input)
12,GATGATTGTTCTCCCAGCTGATGAATTATAGACATCGAGTAAACAAATTTTCCTAATCTTTCTGTTCAAGCGCCATCTAC,1.21 RPM ratio (pull-down/input)
13,GATGATTGTTCTCCCAGCTGATGAATTCACCATATCGAGTAAACAAATTTTCCTAATCTTTCTGTTCAAGCGCCATCTAC,0.984 RPM ratio (pull-down/input)
14,GATGATTGTTCTCCCAGCTGATGAATTACAAGGTTCGAGTAAACAAATTTTCCTAATCTTTCTGTTCAAGCGCCATCTAC,1.09 RPM ratio (pull-down/input)
15,GATGATTGTTCTCCCAGCTGATGAATTACTATCATCGAGTAAACAAATTTTCCTAATCTTTCTGTTCAAGCGCCATCTAC,1.28 RPM ratio (pull-down/input)
16,GATGATTGTTCTCCCAGCTGATGAATTTATTTGATCGAGTAAACAAATTTTCCTAATCTTTCTGTTCAAGCGCCATCTAC,1.2 RPM ratio (pull-down/input)

# From PMC12820563, “FoxP3 forms a head-to-head dimer in vivo and stabilizes its multimerization on adjacent microsatellites”
